Laboratory results from PubChem BioAssay (NCATS).
Records with an inconclusive call do not appear. Active and inactive are the calls of the source. Calls come from the whole dose curve; as a rule, active = well fitted curve in the direction sought with a large enough effect; inconclusive = small, poorly fitted or top-dose-only effect, or another doubt; inactive = no such curve, though single readings can be large; an effect the other way counts as inactive or inconclusive.

Target: Alpha-galactosidase A (Homo sapiens) (UniProt P06280)
Assay: Counterscreen for Glucocerebrosidase Inhibitors: qHTS Assay for Human alpha-Galactosidase at pH 4.5 (AID 992); note: 0% is about no effect
Conditions: purified enzyme, fluorogenic substrate; series mostly up to 76.9 µM; activity change, negative = inhibition: at the top concentration
How it was run: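 Quantitative HTS: compounds tested from 0.7 nM up to 77 uM against 2 nM enzyme with 80 uM 4-MU alpha-D-galactopyranoside. The 20 min room-temperature reaction is stopped with 1M NaOH/1M glycine, pH 10.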

Alpha-galactosidase A (Homo sapiens), sequence (P06280 whole entry, looked up): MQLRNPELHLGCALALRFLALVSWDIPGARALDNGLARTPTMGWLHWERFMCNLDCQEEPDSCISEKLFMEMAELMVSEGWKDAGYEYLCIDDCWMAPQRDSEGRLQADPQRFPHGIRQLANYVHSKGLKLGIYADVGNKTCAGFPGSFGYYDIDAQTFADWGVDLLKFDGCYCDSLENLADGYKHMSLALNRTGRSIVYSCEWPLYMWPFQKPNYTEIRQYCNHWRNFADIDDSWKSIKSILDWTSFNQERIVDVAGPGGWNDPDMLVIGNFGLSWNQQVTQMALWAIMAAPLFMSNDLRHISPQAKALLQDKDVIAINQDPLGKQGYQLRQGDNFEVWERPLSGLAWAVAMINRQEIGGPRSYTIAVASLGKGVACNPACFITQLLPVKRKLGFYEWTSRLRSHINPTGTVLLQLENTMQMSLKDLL

Structure (SMILES)	activity change, negative = inhibition
COc1cc2c(c(OC)c1OC)-c1ccc(OC)c(=O)cc1[C@@H](NC(C)=O)CC2	1.72% (inactive)
CN1CCN(C2=Nc3cc(Cl)ccc3Nc3ccccc32)CC1	-2% (inactive)
COc1ccc2c(c1)c(CC(=O)O)c(C)n2C(=O)c1ccc(Cl)cc1	-0.0324% (inactive)
COc1nc(C)nc(Cl)c1NC1=NCCN1	1.1% (inactive)
O=c1[nH]cc(F)c(=O)[nH]1	3.5% (inactive)
Cn1c(=O)c2c(ncn2C)n(C)c1=O	-0.755% (inactive)
CC(C)C(=O)Nc1ccc([N+](=O)[O-])c(C(F)(F)F)c1	-0.947% (inactive)
Nc1c2c(nc3ccccc13)CCCC2	-1.36% (inactive)
Nc1ccn([C@H]2CC[C@@H](CO)O2)c(=O)n1	-0.973% (inactive)
O=C(CCCN1CCC(O)(c2ccc(Cl)cc2)CC1)c1ccc(F)cc1	-4.38% (inactive)
NS(=O)(=O)c1cc2c(cc1Cl)NCNS2(=O)=O	-1.25% (inactive)
Cc1ccccc1N1C(=O)c2cc(S(N)(=O)=O)c(Cl)cc2NC1C (centres undefined)	3.47% (inactive)
CCOC(=O)C(C)(C)Oc1ccc(Cl)cc1	-0.496% (inactive)
CN(Cc1cnc2nc(N)nc(N)c2n1)c1ccc(C(=O)N[C@@H](CCC(=O)O)C(=O)O)cc1	2.28% (inactive)
NCCS(=O)(=O)O	-0.674% (inactive)
CN(C)CCC=C1c2ccccc2C=Cc2ccccc21	-5.19% (inactive)
Clc1ccccc1C(c1ccccc1)(c1ccccc1)n1ccnc1	-12.6% (inactive)

Structure (SMILES)	activity change, negative = inhibition
CCC1(c2ccccc2)C(=O)NCNC1=O	-1.31% (inactive)
COc1ccc2[nH]cc(CCNC(C)=O)c2c1	1.4% (inactive)
COc1ccc(C2CNC(=O)C2)cc1OC1CCCC1 (centres undefined)	-0.484% (inactive)
N[C@@H](Cc1c[nH]c2ccc(O)cc12)C(=O)O	-3.64% (inactive)
Cc1cn([C@H]2C=C[C@@H](CO)O2)c(=O)[nH]c1=O	0.734% (inactive)
CN(C)CCOC(c1ccccc1)c1ccccc1	0.8% (inactive)
CCOC(=O)Nc1ccc(NCc2ccc(F)cc2)nc1N	6.04% (inactive)
Cn1cnc2c1c(=O)[nH]c(=O)n2C	5.76% (inactive)
CN(C)CCCN1c2ccccc2CCc2ccc(Cl)cc21	-5.2% (inactive)
O=c1c(-c2ccc(O)cc2)coc2cc(O)cc(O)c12	-1.35% (inactive)
CCc1cccc2c3c([nH]c12)C(CC)(CC(=O)O)OCC3 (centres undefined)	5.53% (inactive)
CNCCCC12CCC(c3ccccc31)c1ccccc12	-0.46% (inactive)
CN1CCC(=C2c3ccccc3C=Cc3ccccc32)CC1	-5.26% (inactive)
Clc1ccc(C(c2ccccc2Cl)C(Cl)Cl)cc1 (centres undefined)	-4.94% (inactive)
Cn1c(=O)c2[nH]cnc2n(C)c1=O	-2.62% (inactive)
Nc1nc2c(ncn2COC(CO)CO)c(=O)[nH]1	1.71% (inactive)

Test system: not listed separately
Assay: Cell Viability - LYMP1-002 - Assay at 24 hr (AID 993); note: % is set by controls: 0 for no effect and ±100 for the full control effect
Conditions: LYMP1-002 lymphoblastoid cells viability; series mostly up to 92.2 µM; activity change, negative = cytotoxicity: at the top concentration
How it was run: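 Human lymphoblastoid LYMP1-002 cells (2500/well) treated 24 h at 37 °C; viability as intracellular ATP by CellTiter-Glo luminescence. Tetraoctylammonium bromide as positive control; AC50 from Hill-equation fits of qHTS concentration-response.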

Structure (SMILES)	activity change, negative = cytotoxicity	outcome
Cc1cn([C@H]2C[C@H](N=[N+]=[N-])[C@@H](CO)O2)c(=O)[nH]c1=O	1.15% (inactive)	–
COc1ccc2c(c1)c(CC(=O)O)c(C)n2C(=O)c1ccc(Cl)cc1	-0.384% (inactive)	–
O=c1[nH]cc(F)c(=O)[nH]1	-16.1% (inactive)	–
Cn1c(=O)c2c(ncn2C)n(C)c1=O	0.176% (inactive)	–
CC(C)C(=O)Nc1ccc([N+](=O)[O-])c(C(F)(F)F)c1	-4.42% (inactive)	–
Nc1c2c(nc3ccccc13)CCCC2	-9.18% (inactive)	–
Nc1ccn([C@H]2CC[C@@H](CO)O2)c(=O)n1	0.543% (inactive)	–
NS(=O)(=O)c1cc2c(cc1Cl)NCNS2(=O)=O	0.0974% (inactive)	–
CC(C)NCC(O)c1ccc(O)c(O)c1 (centres undefined)	-5.43% (inactive)	–
NCCS(=O)(=O)O	1.27% (inactive)	–
Cc1ccc(-c2cc(C(F)(F)F)nn2-c2ccc(S(N)(=O)=O)cc2)cc1	-6.47% (inactive)	–
CCC1(c2ccccc2)C(=O)NCNC1=O	4.5% (inactive)	–
COc1ccc2[nH]cc(CCNC(C)=O)c2c1	–	inactive
N[C@@H](Cc1c[nH]c2ccc(O)cc12)C(=O)O	-3.49% (inactive)	–
Cc1cn([C@H]2C=C[C@@H](CO)O2)c(=O)[nH]c1=O	–	inactive
O=c1c(-c2ccc(O)cc2)coc2cc(O)cc(O)c12	-8.45% (inactive)	–
Clc1ccc(C(c2ccccc2Cl)C(Cl)Cl)cc1 (centres undefined)	-4.97% (inactive)	–
Cn1c(=O)c2[nH]cnc2n(C)c1=O	-3.03% (inactive)	–

Test system: not listed separately
Assay: Cell Viability - LYMP1-002 - Assay at 40 hr (AID 994); note: nearly all actives have a fitted effect of over 60% in size; note: potency is the fitted concentration of half-maximal effect;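 for viability change, negative = cytotoxic: 0% = DMSO only and full inhibition = 92 µM tetraoctylammonium bromide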
Conditions: LYMP1-002 lymphoblastoid cell viability; series mostly up to 92.2 µM; viability change, negative = cytotoxic: at the top concentration
How it was run: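 LYMP1-002 human lymphoblastoid cells (2500/well, complete medium) were treated with compounds for 40 hr at 37 C. Intracellular ATP was measured by CellTiter-Glo luminescence, and AC50 values came from Hill-equation fits of concentration-response data; tetraoctylammonium bromide was the positive control.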

Structure (SMILES)	Potency	viability change, negative = cytotoxic
COc1cc2c(c(OC)c1OC)-c1ccc(OC)c(=O)cc1[C@@H](NC(C)=O)CC2	31.6 nM (active)	–
Cc1cn([C@H]2C[C@H](N=[N+]=[N-])[C@@H](CO)O2)c(=O)[nH]c1=O	–	-5.67% (inactive)
COc1ccc2c(c1)c(CC(=O)O)c(C)n2C(=O)c1ccc(Cl)cc1	–	-4.14% (inactive)
Cn1c(=O)c2c(ncn2C)n(C)c1=O	–	-6.07% (inactive)
CC(C)C(=O)Nc1ccc([N+](=O)[O-])c(C(F)(F)F)c1	–	-19.5% (inactive)
Nc1c2c(nc3ccccc13)CCCC2	–	-16.8% (inactive)
Nc1ccn([C@H]2CC[C@@H](CO)O2)c(=O)n1	–	-12.5% (inactive)
NS(=O)(=O)c1cc2c(cc1Cl)NCNS2(=O)=O	–	2.66% (inactive)
CC(C)NCC(O)c1ccc(O)c(O)c1 (centres undefined)	–	-18.9% (inactive)
NCCS(=O)(=O)O	–	-2.51% (inactive)
Cc1ccc(-c2cc(C(F)(F)F)nn2-c2ccc(S(N)(=O)=O)cc2)cc1	–	-19.1% (inactive)
CCC1(c2ccccc2)C(=O)NCNC1=O	–	-1.11% (inactive)
COc1ccc2[nH]cc(CCNC(C)=O)c2c1	inactive	–
N[C@@H](Cc1c[nH]c2ccc(O)cc12)C(=O)O	–	-11.6% (inactive)
Cc1cn([C@H]2C=C[C@@H](CO)O2)c(=O)[nH]c1=O	inactive	–
O=c1c(-c2ccc(O)cc2)coc2cc(O)cc(O)c12	–	-23.3% (inactive)
Clc1ccc(C(c2ccccc2Cl)C(Cl)Cl)cc1 (centres undefined)	–	-13.3% (inactive)
Cn1c(=O)c2[nH]cnc2n(C)c1=O	–	-10.6% (inactive)
